Drawing on PubChem BioAssay, this text covers composite z-score and z-score for 13 compounds.

For test [1], the system named is Human papillomavirus type 1a protein E7 (residues 44-93). Briefly: small molecules binding HPV E7 44-93 – biochemical, small-molecule microarray, residues 44-93, 635 nm fluorescence, primary screen (AID 1108).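 Note: E7 fragment applied at 1 µg/mL in TBST for 1 h at 4 C; score combines spot fluorescence with its signal to noise ratio.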 The following applies: fluorescence 635 nm, higher = more signal.
The nature of test [2]: hepatitis C replication reporter changes, two-sided – Huh7 cells, luciferase reporter, HCV replication inhibitor project, primary screen (AID 1109).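 Note: huh7 hepatoma cells harbouring a luciferase neomycin HCV replicon reporter; luciferase luminescence as measure of HCV replicon replication; test concentration not given here.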 The following applies: Huh7 HCV replicon luciferase reporter, 48 h; higher = more signal. A general note: Reporter assays use an easily measured gene product as a stand-in for the process of interest.
Test [3] has as its target Left-right determination factor 2 (Homo sapiens) (UniProt O00292). Briefly: small molecules binding LEFTY2 protein – biochemical, small-molecule microarray, 635 nm fluorescence scan, primary screen (AID 1110). The following applies: higher = more signal.
The target in test [4] is Calmodulin-1 (Homo sapiens) (UniProt P0DP23). As to the kind of experiment: small molecules binding calmodulin-1 with EGTA – biochemical, small-molecule microarray, Cy5-labelled CALM1, profiling panel (AID 1111).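 Note: labelled calmodulin applied in Tris saline Tween buffer holding calcium plus EGTA and DTT.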 The settings on record: Cy5-CALM1 binding fluorescence, higher = more signal.
The target is the same in test [5]. As to the kind of experiment: small molecules binding Ca-loaded calmodulin-1 – biochemical, small-molecule microarray, Cy5-labelled CALM1, plus calcium, artefact control for SMM control-protein annotation, profiling panel (AID 1112).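 Note: score merges spot fluorescence with signal to noise from triplicate slides.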 The settings on record: Cy5-CALM1 binding fluorescence, higher = more signal.
A short description of test [6]: probe aWnt5a binding to arrayed compounds – biochemical, biotinylated probe, 635/667 nm fluorescence, primary screen (AID 1113).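 Note: score merges 667 nm fluorescence intensity with signal-to-noise per printed feature.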 The following applies: small-molecule microarray, higher = more signal.
Test [7] in a line: probe aShh binding to arrayed compounds – biochemical, biotinylated probe, 635/667 nm fluorescence, primary screen (AID 1114).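 Note: probe is biotin-labelled aShh protein from a stem cell growth factor screen; measures binding of labelled protein to compounds printed on the slide; score merges feature fluorescence at 667 nm with signal-to-noise.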 The following applies: small-molecule microarray, higher = more signal.
A short description of test [8]: probe aNog binding to arrayed compounds – biochemical, biotinylated probe, 635/667 nm fluorescence, primary screen (AID 1115).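 Note: probe is biotinylated aNog protein used at 0.15 µg/mL for 1 h at 4 C; z-score combines 667 nm fluorescence of each spot with its signal to noise.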 The settings on record: small-molecule microarray, higher = more signal.
Test [9] addresses Torsin-1A-interacting protein 1 (Homo sapiens) (UniProt Q5JTV8). As to the kind of experiment: compound microarray binding of lysate hLAP1 – cell lysate, small-molecule microarray, COS7 lysate, 635/667 nm fluorescence, primary screen (AID 1116). The settings on record: 635 nm fluorescence, higher = more signal.
The target of test [10] is Alpha-bungarotoxin (Bungarus multicinctus) (UniProt P60615). Briefly: compounds binding labelled alpha-BTX control protein – biochemical, small-molecule microarray, Alexa647 label, 635/667 nm fluorescence, artefact control for SMM control protein annotation, profiling panel (AID 1117). The following applies: alpha-BTX-A647 binding fluorescence, higher = more signal.
Chain of Alpha-bungarotoxin (Bungarus multicinctus) (P60615 whole entry, looked up): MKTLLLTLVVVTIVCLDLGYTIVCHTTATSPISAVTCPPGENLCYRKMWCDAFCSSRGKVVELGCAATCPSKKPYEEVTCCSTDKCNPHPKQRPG

Chain of Left-right determination factor 2 (Homo sapiens) (O00292 whole entry, looked up): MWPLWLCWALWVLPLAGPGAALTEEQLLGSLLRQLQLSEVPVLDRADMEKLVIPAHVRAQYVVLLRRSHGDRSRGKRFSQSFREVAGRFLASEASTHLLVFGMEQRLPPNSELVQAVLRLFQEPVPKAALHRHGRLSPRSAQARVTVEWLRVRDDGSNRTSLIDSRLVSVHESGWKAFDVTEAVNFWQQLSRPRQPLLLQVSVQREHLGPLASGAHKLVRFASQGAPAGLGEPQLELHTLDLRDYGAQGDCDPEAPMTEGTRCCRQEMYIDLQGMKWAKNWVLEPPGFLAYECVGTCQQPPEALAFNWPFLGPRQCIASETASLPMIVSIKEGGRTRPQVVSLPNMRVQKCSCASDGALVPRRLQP
Chain of Torsin-1A-interacting protein 1 (Homo sapiens) (Q5JTV8 whole entry, looked up): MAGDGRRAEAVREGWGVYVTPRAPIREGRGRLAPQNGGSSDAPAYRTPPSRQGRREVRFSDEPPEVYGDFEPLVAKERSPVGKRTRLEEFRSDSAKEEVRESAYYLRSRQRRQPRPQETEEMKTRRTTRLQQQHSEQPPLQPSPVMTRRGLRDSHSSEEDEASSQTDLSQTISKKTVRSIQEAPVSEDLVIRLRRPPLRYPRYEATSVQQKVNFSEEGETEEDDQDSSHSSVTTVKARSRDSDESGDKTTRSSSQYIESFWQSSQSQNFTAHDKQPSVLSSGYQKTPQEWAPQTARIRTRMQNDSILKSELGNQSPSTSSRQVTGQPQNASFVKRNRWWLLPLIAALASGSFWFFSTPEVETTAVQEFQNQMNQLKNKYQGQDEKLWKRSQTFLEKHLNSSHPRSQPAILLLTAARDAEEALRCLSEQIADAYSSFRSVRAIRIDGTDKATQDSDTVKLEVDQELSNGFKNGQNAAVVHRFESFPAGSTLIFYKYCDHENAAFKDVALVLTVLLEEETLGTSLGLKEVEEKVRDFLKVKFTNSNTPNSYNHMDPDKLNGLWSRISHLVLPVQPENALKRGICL

Consider `COCCCNC(=O)[C@@]1(CCC(=O)OC(C)(C)C)N=C(c2ccc(OCCCO)cc2)O[C@H]1c1ccccc1`, for which the composite z-score in test [1] was 1.37; in test [3], -0.926; in [4], 1.1; in [5], 0.783; in [6], -0.0566; in test [7] it was 0.123. Moreover, the figures for the composite z-score in test [8], in test [9] and in test [10] were 1.83, 1.49 and 1.32, respectively. The z-score in test [2] was -0.618.

On to `CC(C)[Si](C#Cc1ccccc1)(O[C@H](c1ccccc1)c1cn(Cc2ccccc2)nn1)C(C)C`, for which the composite z-score is 0.657 in test [1]; 0.0441 in test [3]; -0.49 in test [4]; -1.67 in [5]; -0.169 in [6]; -0.138 in [7]. The composite z-score in [8] was -0.138; in test [9], 0.567; in [10], 0.579. In addition, in test [2], the z-score worked out at 0.167.

Consider `CC(C)C[C@@H]1NC(=O)[C@@H]2C[C@H](C(=O)NCCCCCNC(=O)CS)[C@H](c3ccc(O)cc3)N2C1=O`, for which the composite z-score in test [1] was 1.37; in [3] it was 0.104; in test [4], 1.18; in test [5], 0.194; in test [6], -0.12; in test [7], 0.0637. Moreover, the composite z-score in test [8] was -0.12; in test [9], 0.097; in [10], 0.136. The z-score in test [2] turned out to be 2.04.

As to `CC1C2C(CCCO)=CC(C3C(=O)N(C)C(=O)C23)N1Cc1cccc(OC(F)(F)F)c1` (stereo not given), the composite z-score in [1] is 1.47; in test [3], 0.101; in test [4] it was 1.65; in test [5], 0.841; in test [6] it was 0.0317; in [7], 0.522. The composite z-score in test [8] turned out to be 1.64; in [9], 1.62; in test [10] it was 1.42. For the same compound, the z-score in test [2] was -0.75.

For the compound `CCCN1C(=O)[C@@]2(c3ccc([N+](=O)[O-])cc3)CC(=O)N(C3CCCCC3)[C@@H]2c2ccc(CO)cc21`, the composite z-score in [1] is 0.202; in [3], 0.445; in test [4], -0.0766; in test [5] it was -0.567; in test [6] it was -0.18; in [7], -0.225. Besides, the composite z-score was -0.0165 in test [8], -0.349 in [9] and -0.171 in [10]. In test [2], the z-score was -0.136.

Consider `COc1ccc(C(O)C2C=CC3C(=O)N(c4ccccc4)C(=O)C3N2Nc2ccccc2F)c2ccccc12` (stereo not given), for which the composite z-score in [1] was 0.459; in test [3] it was 0.903; in test [4] it was 2.6; in test [5] it was 0.994; in test [6], 0.416; in test [7] it was 0.425. In addition, the figures for the composite z-score in test [8], in [9] and in test [10] were 1.26, 1.28 and 2.12, respectively. Also, the z-score in [2] was -0.673.

As to `C=CCNC(=O)[C@@H]1[C@H]2C(=O)O[C@H](c3ccccc3)[C@H](c3ccccc3)N2[C@H](c2ccc(OCCO)cc2)[C@@]12C(=O)Nc1ccc(C#CCNC(N)=O)cc12`, the composite z-score in test [1] was 1.24; in test [3], -0.463; in test [4], 1.47; in test [5] it was 0.472; in test [6], -0.0051; in test [7], -0.349. The composite z-score in [8] is -0.361; in test [9] it was 0.0307; in test [10], 0.782. In [2], this compound yielded a z-score of -0.658.

Take `CC1CC/C=C\[C@H]2OC34C=CCN(CCN5CCOCC5)C(=O)[C@H]3N(C(CO)C(C)C)C(=O)[C@@H]4C2C(=O)O1` (stereo not given in full): the composite z-score is 0.0179 in test [1]; -0.0839 in test [3]; -0.388 in test [4]; -1.05 in test [5]; -0.105 in [6]; 0.0469 in test [7]. The composite z-score in test [8] is -0.126; in [9], -0.46; in test [10] it was -0.157. In addition, in [2], the z-score was -0.278.

`COc1ccc([Si](C)(C)[C@@H]2[C@@H](CC(=O)N(CCO)Cc3ccccc3)O[C@]3(C(=O)N(Cc4cccc(I)c4)c4ccccc43)[C@H]2C)cc1`: the composite z-score was 1.28 in [1]; 0.741 in [3]; 2.83 in test [4]; 1.21 in [5]; -0.0425 in [6]; 0.564 in [7]. The composite z-score in test [8] was 0.0051; in test [9] it was 0.319; in test [10], 0.855. In test [2], this compound showed a z-score of -3.82.

As to `Cc1ccc(S(=O)(=O)N2[C@@H](c3ccccc3)C(C(=O)O)=C[C@H]2C(C)(C)C)cc1`, the composite z-score in test [1] is 1.15; in test [3] it was 0.261; in [4], 2.24; in test [5], 0.75; in test [6] it was -0.0718; in test [7], -0.107. The values for the composite z-score in [8], in test [9] and in test [10] were -0.0252, 1.49 and 1.94, respectively. The same compound had a z-score in test [2] of -1.25.

`C=CCNC(=O)[C@@H]1[C@H]2C(=O)O[C@H](c3ccccc3)[C@H](c3ccccc3)N2[C@H](c2ccc(OCCO)cc2)[C@@]12C(=O)N(C(=O)OCCOC)c1ccccc12`: the composite z-score in test [1] was 1.11; in test [3], 0.47; in test [4], 0.789; in test [5] it was 0.132; in test [6], -0.096; in test [7], 0.0639. In addition, the composite z-score in test [8] was -0.103; in test [9], 1.58; in [10], 1.04. The z-score in test [2] was -0.945.

In the case of `COC(=O)[C@@]1(Cc2ccc(F)cc2)[C@@H]2C(=CC(=O)[C@H]2CC(=O)C(=O)N2CCCC2)CN1C(=O)c1ccccc1`, the composite z-score in test [1] is 1.47; in test [3], 0.643; in test [4] it was 1.38; in [5], -0.24; in [6] it was 0.625; in test [7], 0.761. Besides, the values for the composite z-score in test [8], in [9] and in [10] were 2.06, 1.25 and 0.683, respectively. This compound also returned a z-score in [2] of -2.78.

On to `C[N+](C)(C)CCCC[C@@H]1NC(=O)[C@H]2C[C@@H](C(=O)NCCCCCN)[C@@H](c3ccc(O)cc3)N2C1=O`, for which the composite z-score was -0.0195 in test [1]; 1.34 in [3]; 1.67 in test [4]; 0.631 in test [5]; -0.0403 in test [6]; -0.0886 in test [7]. The results for the composite z-score in test [8], in test [9] and in [10] were 0.177, 1.52 and 2.54, respectively. The compound also came in with a z-score in [2] of 0.493.
